{"source": "ChEMBL document CHEMBL4513149", "about": "“CO-ADD screening of MMV (CH) - MMV compounds” (2021)", "note": "Potency and affinity values are given separately."}
{"system": "Candida albicans", "conditions": "20 µM", "units": {"Inhibition": "%"}}
{"smiles": "CN(C(=O)c1cc2c(-c3cncnc3)cccc2[nH]1)c1ccccc1", "Inhibition": 6.97}
{"smiles": "Cc1cc(C)nc(-n2nc(C)cc2Nc2ccccc2)n1", "Inhibition": 11.7}
{"smiles": "Nc1nccc2ccc(Oc3ccncc3)cc12", "Inhibition": 1.98}
{"smiles": "O=C(NC1CCCCC1)N1CCN(Cc2ccc3c(c2)OCO3)CC1", "Inhibition": 0.64}
{"smiles": "O=C(N[C@H](Cc1ccccc1)C(=O)Nc1ccccc1N1CCOCC1)c1cccs1", "Inhibition": 3.1}
{"smiles": "O=[N+]([O-])c1cn2c(n1)OC[C@@H](OCc1ccc(OC(F)(F)F)cc1)C2", "note": "[PRETOMANID]", "Inhibition": 4.06}
{"smiles": "OC[C@H]1O[C@@H](n2c3ccc(Cl)cc3c3c(-c4cc5ccccc5o4)ncnc32)C(O)[C@H]1O", "note": "(some centres not stated)", "Inhibition": 8.5}
{"smiles": "CC1=Nc2ccc(Cl)cc2C(c2ccccc2)N1CCNC(=O)CN(C)C", "note": "(configuration not stated)", "Inhibition": 1.95}
{"smiles": "Cc1nc2ccccn2c1C(=O)NCc1ccc(Cl)cc1", "Inhibition": 2.86}
{"smiles": "CC(=O)Nc1ccc(-c2noc(CC3CCCN(Cc4cccc(F)c4C)C3)n2)cc1", "note": "(configuration not stated)", "Inhibition": 3.14}
{"smiles": "Nc1nccc2ccc(-c3ccc4nccn4c3)cc12", "Inhibition": 2.07}
{"smiles": "COc1cccc(CC(=O)N2CCC(n3c(C)nc4ccc(F)cc43)CC2)c1", "Inhibition": 3.01}
{"smiles": "CCCCN(CCCC)c1c(C#N)cc(S(=O)(=O)Nc2ccccc2)cc1C#N", "Inhibition": 3.66}
{"smiles": "CCN(CC)C(=O)N1CCN(C)CC1", "note": "[DIETHYLCARBAMAZINE]", "Inhibition": 2.79}
{"smiles": "N#Cc1nc(-c2ccccc2F)oc1NCCc1ccccc1", "Inhibition": 6.96}
{"smiles": "CCC(=O)Nc1ccccc1C(=O)Nc1ccccn1", "Inhibition": 3.37}
{"smiles": "Cc1ccc(S(=O)(=O)Nc2ccc(CN3CCN(C(=O)c4cccc(C#N)c4)CC3)cc2)cc1", "Inhibition": -0.01}
{"smiles": "COc1ccccc1OCCCCn1c(C2CC2)nc2ccccc21", "Inhibition": 1.96}
{"smiles": "COc1ccc(N(CCc2cccc(C)n2)C(=O)C2CCCCC2)cc1", "Inhibition": -0.29}
{"smiles": "Nc1ncnc2c1c(-c1cnc3ccccc3c1)nn2CC1CCNCC1", "Inhibition": 2.53}
{"smiles": "CCc1nc2ccccc2n1CC(O)COc1cc(C)ccc1Cl", "note": "(configuration not stated)", "Inhibition": 1.23}
{"smiles": "CNC(=O)c1nn(C)c2c1C(C)(C)Cc1cnc(Nc3ccc(N4CCN(C)CC4)cc3)nc1-2", "note": "[MILCICLIB]", "Inhibition": 4.83}
{"smiles": "Cc1nc(-c2cccc(NCc3ccccc3)c2)[nH]c1C", "Inhibition": 2.98}
{"smiles": "Cc1cc(O)nc(-n2nc(C)cc2C)n1", "Inhibition": 69.6}
{"smiles": "NC(=O)c1cc(-c2ccsc2)ccc1OCCOc1ccccc1", "Inhibition": 1.34}
{"smiles": "Cc1ccc(NC(=O)CC2COc3ccccc3O2)cc1Cl", "note": "(configuration not stated)", "Inhibition": 2.65}
{"smiles": "Nc1ncnc2c1c(Cc1cccc3ccccc13)nn2CC1CCNCC1", "Inhibition": 2.11}
{"smiles": "Cl.NCC(c1cccs1)S(=O)(=O)c1ccccc1", "note": "(configuration not stated)", "Inhibition": 3.86}
{"smiles": "Nc1cccnc1Nc1ccc(Cl)cc1", "Inhibition": 1.73}
{"smiles": "FC(F)(F)c1nnc2ccc(Cl)nn12", "Inhibition": 2.55}
{"smiles": "N#Cc1ccc(-c2ccc(OCC(N)=O)cc2)cc1", "Inhibition": 3.25}
{"smiles": "O=C1COCc2ccc(Br)cc2N1Cc1ccc(C(F)(F)F)cc1", "Inhibition": 8.78}
{"smiles": "Cc1cc(C)n2nc(C(=O)Nc3cc(C(F)(F)F)ccc3N3CCOCC3)nc2n1", "Inhibition": 5.28}
{"smiles": "Cc1nnc(NC(=O)c2cn(-c3ccccc3)nc2-c2ccccc2C)o1", "Inhibition": 4.27}
{"smiles": "COc1ccc(-c2onc(C(F)(F)F)c2-c2ccc(Cl)cc2)c(O)c1", "Inhibition": 2.64}
{"smiles": "COc1ccc2nc(C)cc(OCC(=O)NCc3ccccc3)c2c1", "Inhibition": 2.81}
{"system": "Cryptococcus neoformans", "conditions": "Concentration 20 uM; ASSAY_TEST Inhibition of Fungal Growth; detection method Resazurin; Absorption (OD600-OD570); plate type 384well; NBS; CORNING #3640", "units": {"Inhibition": "%"}}
{"smiles": "CN(C(=O)c1cc2c(-c3cncnc3)cccc2[nH]1)c1ccccc1", "Inhibition": -9.57}
{"smiles": "Cc1cc(C)nc(-n2nc(C)cc2Nc2ccccc2)n1", "Inhibition": 39.43}
{"smiles": "Nc1nccc2ccc(Oc3ccncc3)cc12", "Inhibition": -6.05}
{"smiles": "O=C(NC1CCCCC1)N1CCN(Cc2ccc3c(c2)OCO3)CC1", "Inhibition": -16.64}
{"smiles": "O=C(N[C@H](Cc1ccccc1)C(=O)Nc1ccccc1N1CCOCC1)c1cccs1", "Inhibition": -4.85}
{"smiles": "O=[N+]([O-])c1cn2c(n1)OC[C@@H](OCc1ccc(OC(F)(F)F)cc1)C2", "note": "[PRETOMANID]", "Inhibition": -5.11}
{"smiles": "OC[C@H]1O[C@@H](n2c3ccc(Cl)cc3c3c(-c4cc5ccccc5o4)ncnc32)C(O)[C@H]1O", "note": "(some centres not stated)", "Inhibition": 3.55}
{"smiles": "CC1=Nc2ccc(Cl)cc2C(c2ccccc2)N1CCNC(=O)CN(C)C", "note": "(configuration not stated)", "Inhibition": 10.1}
{"smiles": "Cc1nc2ccccn2c1C(=O)NCc1ccc(Cl)cc1", "Inhibition": -5.69}
{"smiles": "CC(=O)Nc1ccc(-c2noc(CC3CCCN(Cc4cccc(F)c4C)C3)n2)cc1", "note": "(configuration not stated)", "Inhibition": -9.66}
{"smiles": "Nc1nccc2ccc(-c3ccc4nccn4c3)cc12", "Inhibition": -1.17}
{"smiles": "COc1cccc(CC(=O)N2CCC(n3c(C)nc4ccc(F)cc43)CC2)c1", "Inhibition": -4.62}
{"smiles": "CCCCN(CCCC)c1c(C#N)cc(S(=O)(=O)Nc2ccccc2)cc1C#N", "Inhibition": -9.03}
{"smiles": "CCN(CC)C(=O)N1CCN(C)CC1", "note": "[DIETHYLCARBAMAZINE]", "Inhibition": -5.92}
{"smiles": "N#Cc1nc(-c2ccccc2F)oc1NCCc1ccccc1", "Inhibition": -3.78}
{"smiles": "CCC(=O)Nc1ccccc1C(=O)Nc1ccccn1", "Inhibition": -4.64}
{"smiles": "Cc1ccc(S(=O)(=O)Nc2ccc(CN3CCN(C(=O)c4cccc(C#N)c4)CC3)cc2)cc1", "Inhibition": -7.61}
{"smiles": "COc1ccccc1OCCCCn1c(C2CC2)nc2ccccc21", "Inhibition": -4.4}
{"smiles": "COc1ccc(N(CCc2cccc(C)n2)C(=O)C2CCCCC2)cc1", "Inhibition": -4.98}
{"smiles": "Nc1ncnc2c1c(-c1cnc3ccccc3c1)nn2CC1CCNCC1", "Inhibition": -1.76}
{"smiles": "CCc1nc2ccccc2n1CC(O)COc1cc(C)ccc1Cl", "note": "(configuration not stated)", "Inhibition": -20.36}
{"smiles": "CNC(=O)c1nn(C)c2c1C(C)(C)Cc1cnc(Nc3ccc(N4CCN(C)CC4)cc3)nc1-2", "note": "[MILCICLIB]", "Inhibition": -4.76}
{"smiles": "Cc1nc(-c2cccc(NCc3ccccc3)c2)[nH]c1C", "Inhibition": -12.15}
{"smiles": "Cc1cc(O)nc(-n2nc(C)cc2C)n1", "Inhibition": -1.19}
{"smiles": "NC(=O)c1cc(-c2ccsc2)ccc1OCCOc1ccccc1", "Inhibition": -0.49}
{"smiles": "Cc1ccc(NC(=O)CC2COc3ccccc3O2)cc1Cl", "note": "(configuration not stated)", "Inhibition": -13.17}
{"smiles": "Nc1ncnc2c1c(Cc1cccc3ccccc13)nn2CC1CCNCC1", "Inhibition": -1.33}
{"smiles": "Cl.NCC(c1cccs1)S(=O)(=O)c1ccccc1", "note": "(configuration not stated)", "Inhibition": -1.15}
{"smiles": "Nc1cccnc1Nc1ccc(Cl)cc1", "Inhibition": -10.6}
{"smiles": "FC(F)(F)c1nnc2ccc(Cl)nn12", "Inhibition": 2.75}
{"smiles": "N#Cc1ccc(-c2ccc(OCC(N)=O)cc2)cc1", "Inhibition": -13.05}
{"smiles": "O=C1COCc2ccc(Br)cc2N1Cc1ccc(C(F)(F)F)cc1", "Inhibition": -5.61}
{"smiles": "Cc1cc(C)n2nc(C(=O)Nc3cc(C(F)(F)F)ccc3N3CCOCC3)nc2n1", "Inhibition": -4.53}
{"smiles": "Cc1nnc(NC(=O)c2cn(-c3ccccc3)nc2-c2ccccc2C)o1", "Inhibition": -7.03}
{"smiles": "COc1ccc(-c2onc(C(F)(F)F)c2-c2ccc(Cl)cc2)c(O)c1", "Inhibition": 8.78}
{"smiles": "COc1ccc2nc(C)cc(OCC(=O)NCc3ccccc3)c2c1", "Inhibition": -4.71}
